# High-throughput results as filed in PubChem BioAssay.
# G9a inh – qHTS Assay for Inhibitors of Histone Lysine Methyltransferase G9a. 350,000 tested, 8.8% active. Histone-lysine N-methyltransferase EHMT2 (Homo sapiens), Q96KQ7. Potency, µM (doses to about 102 µM), for inactives: at the top dose activity, negative = inhibition, hits mostly inhibitors. G9a H3K9 monomethylation, AlphaScreen, 2 h; also: % is scaled to controls: 0 for no effect and ±100 for the full control effect; nearly all actives have a fitted effect of over 75% in size
#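 Signal arises when biotinylated H3K9 peptide, once monomethylated, bridges streptavidin donor and antibody-captured acceptor beads. Enzyme at 20 nM was preincubated 15 min with test compounds; peptide 500 nM and SAM 20 uM then reacted for 2 h.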
# HP1b binding inh – HTS for Inhibitors of HP1-beta Chromodomain Interactions with Methylated Histone Tails; Potency, µM (highest dose often 114 µM), without a hit: top-dose activity change, negative = inhibition, usual class: inhibitors; AlphaScreen HP1-beta / biotin-H3K9me3 peptide binding; 390,000 tested, 0.56% active; also: nearly all actives have a fitted effect of over 70% in size
#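 Compound inhibition of the preformed complex between 50 nM HP1-beta and 50 nM biotinylated H3K9me3 peptide was read by AlphaScreen. Buffer was PBS pH 7.4 with 0.01% Tween-20. Incubations ran 30 min at room temperature, with 10 ug/mL donor/acceptor beads.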
# BAZ2B block – qHTS Assay for Inhibitors of BAZ2B | Potency, µM (highest dose often 114 µM), inactives show top-dose activity change, negative = inhibition, hits mostly inhibitors | AID 504333, 2011 | AlphaScreen BAZ2B-H3K14Ac peptide displacement | 360,000 tested, 4.4% active | Bromodomain adjacent to zinc finger domain protein 2B (Homo sapiens), Q9UIF8; also: % is scaled to controls: 0 for no effect and ±100 for the full control effect; nearly all actives have a fitted effect of over 60% in size
#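 BAZ2B (50 nM) with biotin-H3(5-23)K14Ac peptide (50 nM) in PBS pH 7.4, 0.01% Tween-20, preformed 30 min, then compound 30 min at room temperature; top concentration 110uM. AlphaScreen streptavidin donor/nickel chelate acceptor beads (10 ug/mL final), 20 min dark, signal read.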
# Sfp PPTase inh – qHTS Assay for Inhibitors of Bacillus subtilis Sfp phosphopantetheinyl transferase (PPTase). 4'-phosphopantetheinyl transferase ffp (Bacillus subtilis), Q9F4F7. AID 1490, 2009. Biochemical Sfp PPTase activity, qHTS. 310,000 tested, 3.5% active. Potency, µM, without a hit: largest response in the series, negative = inhibition, hits mostly inhibitors;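 also: the enzyme is Sfp with the accession as filed and its product quenches rhodamine fluorescence; 0% = enzyme reaction without inhibitor and -100% = no enzyme wells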
#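 With Hepes-Na pH 7.6 buffer containing 10 mM MgCl2, Sfp (15 nM) modified BHQ-2-YbbR (12.5 uM) using rhodamine-CoA (5 uM). Two reads 30 minutes apart at 525/598 nm yielded each well's rate.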
# JMJD2A Tudor inh – qHTS Assay for Inhibitors of JMJD2A-Tudor Domain; Lysine-specific demethylase 4A (Homo sapiens), O75164; AlphaScreen JMJD2A-Tudor / H3K4me3 peptide binding; Potency, µM (series often up to 114 µM), inactives show at the highest dose activity change, negative = inhibition, actives largely listed as inhibitors; 390,000 tested, 4.4% active; also: % is scaled to controls: 0 for no effect and ±100 for the full control effect; nearly all actives have a fitted effect of over 50% in size
# Numbers without * were called inactive; u = inconclusive; x = no result given; ! = not confirmed by another sample; [ ] = dose if it differs, or a comment. This is a sample that favours compounds with a hit; in the whole collection about 12% have one here. Calls follow the shape of the dose curve; as a rule, active = well fitted curve in the direction sought with a large enough effect; inconclusive = small, poorly fitted or top-dose-only effect, or another doubt; inactive = no such curve, though single readings can be large; an effect the other way counts as inactive or inconclusive. Potency is read from the fitted curve at half-maximal effect.
SMILES,G9a inh,HP1b binding inh,BAZ2B block,Sfp PPTase inh,JMJD2A Tudor inh
Nc1nnc(CC(=O)N/N=C/c2ccc(-c3ccccc3)o2)s1,-17%[59 µM],15%,u,u,-29%
Cc1nnc(C)n1/N=C/c1cccn1C,-6%[59 µM],-7%,-2%,20%,-34%[11.4 µM]
Cc1ccc(CSCC2Nc3ccc(C(=O)N4CCN(c5cccc(C)c5)C(C)C4)cc3NC2=O)cc1 (configuration not stated),7.1µM*,x,-30%[57.1 µM],50µM*,x
O=C(Nc1nnc(S(=O)(=O)N2CCCCC2)s1)c1ccc(Cl)cc1,u,42%,u,10%,1%
CC(=O)c1cc(-c2ccccc2)n(CC(=O)NC(C)(C)C)c1C,-32%,9%,50µM*,3%,-19%
Cc1c(Cl)cccc1NC(=O)CNS(=O)(=O)c1cccs1,8%[59 µM],29%[57 µM],2%,x,-1%
C#CCCCCCCCCCCCC(O)CC(O)COC(C)=O (configuration not stated),-16%[2.33 µM],x,x,-5%,x
CCOc1c(C)cc2[nH]c(CCC(=O)O)nc2c1C,13µM*,29%,-3%,20%,-6%
COc1ccc(-c2ccc3ncnc(N(C)Cc4csc(C)n4)c3c2)cc1OC,x,x,x,x,-15%
COc1cccc(C2C(C(=O)/C=C/c3ccco3)=C(O)C(=O)N2CCN2CCOCC2)c1 (configuration not stated),50µM*,28%,x,u,-31%
CCOc1ccc(C(=O)NC(=S)Nc2ccc(NC(=O)CC)cc2)cc1[N+](=O)[O-],24%[59 µM],13%,7%,-10%,-11%
O=C1C(=O)N(CCN2CCOCC2)C(c2ccc([N+](=O)[O-])cc2)/C1=C(/O)c1ccc2c(c1)OCO2 (configuration not stated),x,21%,-11%,-10%,25µM*
COc1ccc(CNC(=O)Cn2nc(C)c3nn(-c4ccc(Cl)cc4)c(C)c3c2=O)cc1,17%[59 µM],16%[57 µM],8%,x,-13%
CC1CCC(=O)N(CCOc2ccccc2)CC1 (configuration not stated),-32%,9%,8%,3%,u
COc1ccc(OC)c(CNC(=O)c2ccc(Sc3ccc(Cl)cc3)c(NC(C)=O)c2)c1,-21%[59 µM],-3%,u,x,u
Cn1c(=O)[nH]c2cc3ccccc3cc21,1.3µM*,20%,4%,-14%,0%
Cc1ccc(S(=O)(=O)N2CCC(C(=O)NC3CCCC3)CC2)cc1Cl,-7%[59 µM],18%,1%,24%,100µM*
Cc1ccc2c(c1)c1c(c(=O)n(-c3ccccc3)c(=O)n1CC(=O)NCCC1=CCCCC1)n2C,-5%[59 µM],21%,-6%,x,-11%
NS(=O)(=O)c1ccc(CNC(=O)c2cc(-c3ccccn3)nc3ccc(Cl)cc23)cc1,u,-10%,1%,-18%,-21%
O=C(NCCO)c1ccc2[nH]c3c(c2c1)CCCC3,u,0%,-29%,-4%,-19%
CCC1Sc2ccc(S(=O)(=O)N3CCN(c4ccccc4)CC3)cc2NC1=O (configuration not stated),18µM*,-8%,-33%,14%,13µM*
O=CN1CCCN(C(=O)CC2C(=O)NCCN2Cc2cccc(Oc3ccccc3)c2)CC1 (configuration not stated),45µM*,47%,-36%,-10%,-17%
O=c1c2ccccc2oc2cc(-c3ccc(CN4CCOCC4)cc3)ccc12,8%[0.501 µM],42%,-34%,x,-35%
C=Cc1ccc(Cn2c(C(=O)O)c(CNCc3ccccc3)c3ccc(C)cc32)cc1,u,0%,50µM*,x,u
CCOC(=O)C1=C(C)N(c2ccccc2)C(=O)/C1=C\c1cccs1,u,28µM*,10µM*,15%,u
c1csc(CNc2cc(-c3ccoc3)ncn2)c1,-30%[0.501 µM],x,x,32µM*,x
COc1cccc(Nc2nc(-c3ccc(O)cc3)cs2)c1,50µM*,-9%,u,-2%,u
CCOc1cc(C#N)c(NC(=O)c2ccc(OC)c(S(=O)(=O)N3CCN(c4ccccc4)CC3)c2)cc1OCC,u,18%,-18%,x,-12%
CCN(CC)C(=O)CSc1nc2c(sc(=S)n2-c2ccccc2)c(=O)n1Cc1ccco1,40µM*,-31%,56µM*,40µM*,-28%
